# Screening data as filed in PubChem.
# In the library only some 3.8% were active in any assay of this set; here they are far more common.
# PrPC surface inh: reduces human prion protein on the cell surface; P04156; cell surface PrPC, TR-FRET read-out; inhibition, % at 13.8 µM; actives 0.43% (n = 370,000); in the data active = inhibition above about 24%; also: 0% = median of the test wells and 100% = reference compound wells
# GDH-TPI counter-1: counter-screen for M. tuberculosis FBA inhibitors: GDH-TPI coupled enzymes; AID 588335; inhibition, % at 4.8 µM; actives 1.2% (n = 360,000); GDH-TPI coupled enzyme counterscreen, NADH absorbance; in the data active = inhibition above about 30%;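 also: 0% = DMSO wells and 100% = wells lacking the enzyme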
# Mtb FBA inh: Mtb fructose-bisphosphate aldolase inhibition | actives 2.3% (n = 360,000) | purified M. tuberculosis FBA, fluorescence read-out | inhibition, % at 1 µM | P9WQA3;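 also: 0% = vehicle and 100% = reference inhibitor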
# Target sequence (P9WQA3 whole entry, looked up): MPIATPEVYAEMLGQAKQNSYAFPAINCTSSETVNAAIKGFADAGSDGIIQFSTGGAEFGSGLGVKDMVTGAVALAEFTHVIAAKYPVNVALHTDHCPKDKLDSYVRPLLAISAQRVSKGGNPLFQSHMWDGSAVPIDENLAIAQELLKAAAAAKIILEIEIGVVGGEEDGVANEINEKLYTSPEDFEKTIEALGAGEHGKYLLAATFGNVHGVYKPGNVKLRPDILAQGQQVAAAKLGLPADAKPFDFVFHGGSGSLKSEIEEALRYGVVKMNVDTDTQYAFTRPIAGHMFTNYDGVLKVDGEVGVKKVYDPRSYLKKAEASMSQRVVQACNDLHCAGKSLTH
# Mtb hypoxia rep: reduces hypoxia-regulated biosensor signal in M. tuberculosis. M. tuberculosis hypoxia-regulated fluorescent reporter, fluorescence. fluorescence inhibition, % (no concentration beside the values). actives 0.1% (n = 300,000); in the data active = fluorescence inhibition mostly above about 23%, no sharp cut-off; inactive = mostly below about 17%
# Yp Topo-I inh: inhibitors of Yersinia pestis topoisomerase I. Y. pestis Topo-I cleavage product accumulation, plate reader. activity, % at 10 µM. actives 0.064% (n = 360,000); in the data active = activity above about 50%, passing the limit was not always enough
# PrP 5UTR inh: suppresses PrP 5' UTR mRNA reporter expression; cell-based PrP 5' UTR mRNA reporter, plate reader; inhibition, % (test concentration not listed); actives 0.35% (n = 340,000); AID 488862; in the data active = inhibition above about 52%; also: 0 = median of the neutral control wells
# Mtb FBA confirm: confirmation of M. tuberculosis fructose-bisphosphate aldolase inhibitors | shares compounds with Mtb FBA inh | purified M. tuberculosis FBA, fluorescence read-out | inhibition, % at 1 µM | actives 78% (n = 5,600);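 also: 0% = vehicle wells and 100% = reference inhibitor wells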
# GDH-TPI counter-2: inhibits GDH-TPI coupling enzymes, flagging Mtb FBA hits. GDH-TPI coupled enzyme counterscreen, fluorescence. AID 652141. shares compounds with Mtb FBA inh. inhibition, % at 1 µM. actives 81% (n = 5,600); in the data active = inhibition above about 10%
# Starred values were filed as active, the others as inactive; · = no result shown; + = active, no number. Rule as the data show it, unless noted: active = inhibition above about 27%; inactive = the rest.
SMILES,PrPC surface inh,GDH-TPI counter-1,Mtb FBA inh,Mtb hypoxia rep,Yp Topo-I inh,PrP 5UTR inh,Mtb FBA confirm,GDH-TPI counter-2
CCOc1ccc(S(=O)(=O)NCC2CCCO2)c2cccnc12 (stereo unspecified),-3,1,28*,·,0,-10,+,+
C=CCNC(=O)C(=Cc1ccc2c(c1)OCO2)NC(=O)c1ccc(Br)cc1,·,·,·,-3,·,·,·,·
Nc1nonc1C(=O)NN=Cc1cc2c(cc1Cl)OCO2,·,·,·,6,·,·,·,·
CCc1cc(=O)oc2cc(C)cc(OC(C)C(=O)NCc3ccccn3)c12 (stereo unspecified),2,-2,50*,2,0,-22,66*,48*
CC(=O)NN=Cc1cc2c(cc1[N+](=O)[O-])OCO2,·,·,·,2,·,·,·,·
O=C(OCC(=O)N1CCOCC1)c1cc(S(=O)(=O)N2CCOCC2)c(Cl)cc1Cl,4,10,1,8,6,-9,·,·
Cc1cc2nn(-c3ccc(F)cc3)nc2cc1N,5,46*,54*,15,-7,-23,179*,136*
Cc1nc2c(C(=O)N3CCOCC3)cnn2c(C)c1Cc1ccc(Cl)cc1,-1,20,38*,11,6,-13,200*,171*
CCCCN1C(=O)C(=O)NCC1C(C)CC (stereo unspecified),·,·,·,22,·,·,·,·
CCCCC1C(C#N)=C(C)NC2=C1C(=O)CC(C)(C)C2 (stereo unspecified),6,12,57*,·,-12,-19,63*,45*
CCOc1cc(C(=O)NN=Cc2ccsc2)cc(OCC)c1OCC,·,·,·,1,·,·,·,·
NC(Cc1ccc([N+](=O)[O-])cc1)=NOC(=O)c1ccc2ccccc2c1,·,·,·,12,·,·,·,·
O=C(N/N=C/c1cccnc1)c1ccc([N+](=O)[O-])cc1,-43,24,-3,·,-11,-13,·,·
CCOc1cc(C=NNC(=O)c2cccs2)ccc1OC(=O)N1CCOCC1,·,·,·,9,·,·,·,·
O=C(NC1CCCC1)c1ccc2c(c1)N(Cc1ccccc1)CCS2,1,9,90*,1,-1,-14,103*,116*
Brc1c(CSc2nncn2-c2ccccc2)nc2ncccn12,-3,19,83*,9,-8,-4,103*,75*
O=S(=O)([N-]c1nc2ccccc2nc1-n1cc[n+](Cc2ccccc2)c1)c1ccc(Br)cc1,10,11,27*,-9,-8,·,+,179*
CCCCNc1nc2sc3c(c2c(=O)n1-c1cccc(Cl)c1)CCN(C)C3,-3,21,52*,-8,7,-1,190*,140*
COc1cccc2sc3ccc(C#CC4(O)CCCCC4)cc3c(=O)c12,11,10,10,10,20,-70,·,·
CC1CCCN(C(=O)c2cc(-c3cccs3)nc3ccccc23)C1 (stereo unspecified),0,26,83*,4,36,-6,1,-1
O=C(NCCc1ccccc1)C1CC(=O)N(c2ccc3c(c2)OCCO3)C1 (stereo unspecified),0,-2,28*,0,2,-12,38*,21*
O=C(/C=C/c1ccccc1)c1c[nH]c2ccccc12,-14,23,-4,-10,-1,-68,·,·
CCN(CC)c1ccc2c(C)c(Cl)c(=O)oc2c1,1,5,67*,0,0,-5,65*,54*
CCOc1cc(S(=O)(=O)NCc2ccco2)c(OCC)cc1-n1cnnn1,1,8,30*,-4,-3,10,63*,45*
Cc1ccc2nc(N/N=C/c3ccccc3F)nc(-c3ccccc3)c2c1,-3,15,52*,·,16,-33,5,-2
SMILES,PrPC surface inh,GDH-TPI counter-1,Mtb FBA inh,Mtb hypoxia rep,Yp Topo-I inh,PrP 5UTR inh,Mtb FBA confirm,GDH-TPI counter-2
CCOc1c2ccc(C(=O)NCCc3cccs3)cc2nn1CC,-4,11,58*,22,-2,-67,28*,18*
CCOC(=O)CC1=NN(c2ccccc2)C(=O)C1=Cc1ccc(OC)cc1OC,·,·,·,1,·,·,·,·
N#CCCn1cc(C(N)=O)c(-c2cccs2)n1,4,-6,29*,-11,5,-13,75*,63*
CCCCC#Cc1cncc(C(=O)NN=Cc2ccccc2)c1,·,·,·,-6,·,·,·,·
CC1CCN(C(=O)c2nc[nH]c2C(=O)OC(C)c2ccccc2)CC1 (stereo unspecified),·,·,·,20,·,·,·,·
C#CCOCCOCCOCCNc1nc(N2CCOCC2)nc(N2CCN(C(=O)C(Cc3ccc(O)cc3)n3cc(C(N)CC(C)C)nn3)CC2)n1 (stereo unspecified),·,·,·,-1,·,·,·,·
CC[C@@]12C(=O)N(c3cccc(C)c3)C(=O)N1C(c1ccc(OC)cc1)C1C(=O)N(C(C)(C)C)C(=O)C12 (stereo partly specified),·,·,·,3,·,·,·,·
CCOC(=O)c1cc2c3ccccc3n(CC)c2nc1N,5,15,37*,·,-8,6,+,+
c1ccc2c(c1)ncn2-c1ccc(-c2ccnc3ncnn23)cc1,-27,7,-2,10,0,-117,·,·
CCOc1ccc2oc(C(=O)OC(C(=O)NC(N)=O)C(C)C)c(C)c2c1 (stereo unspecified),5,12,40*,1,-1,-8,+,+
Cc1c(OCC(=O)NCCCn2ccnc2)ccc2c3c(c(=O)oc12)CCCC3,4,8,31*,·,12,-23,76*,64*
Cc1ccc(C2=CC(=O)CC(C)(C)C2)cc1,4,16,4,-1,2,-23,·,·
COc1ccc(C=C(C#N)C(=O)Nc2ccc(C)cc2C)cc1C(=O)O,·,·,·,-4,·,·,·,·
